From PubChem
TSHR antagonist – human thyrotropin receptor antagonism; 330,000 compounds, 0.2% hits; TSHR-expressing cells, TSH-stimulated cAMP HTRF, 2 h; active compounds read low; activity change, negative = inhibition, % at 11.5 µM;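 active = activity change below a set negative limit, meaning inhibition stronger than a set level, cut at about -70% in these data; inconclusive = activity change between two set negative limits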
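TSHR-expressing cells, 200/well, pre-treated with compound, then stimulated with EC80 TSH (4nM final) for 2 hours at 37 deg C. cAMP measured by competitive HTRF: anti-cAMP cryptate antibody in lysis buffer plus cAMP-d2, read after 30 minutes at room temperature.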
Gal4-VP16 FLuc – inhibits Gal4-VP16 luciferase reporter, ROR gamma counter-screen; AID 2546; 310,000 compounds, 3.5% hits; Potency, µM (series often up to 53.6 µM), inactives show at the top dose activity, negative = inhibition, most hits filed as inhibitors; Drosophila S2 Gal4-VP16 UAS-luciferase, luminescence, 20 h;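 also: Gal4-VP16 expression switched on by copper sulfate through the metallothionein promoter; potency is read from the fitted curve at half-maximal effect; nearly all actives have a fitted effect of over 50% in size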
B2AR arrestin – beta2AR (human) beta-arrestin recruitment activity; P07550; beta-arrestin recruitment to beta2AR, cell-based reporter; Potency, µM (series often up to 46.1 µM), for the others: top-dose activation, hits mostly activators; 330,000 compounds, 0.02% hits; AID 492947;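 also: potency is read from the fitted curve at half-maximal effect; 0% = DMSO controls and full agonism = EC100 isoproterenol or metaproterenol; nearly all actives have a fitted effect of over 65% in size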
RORgamma inh – inhibitors of mouse ROR gamma transcriptional activity; P51450; Potency, µM (series often up to 53.6 µM), without a hit: at the highest dose activity change, negative = inhibition, most hits filed as inhibitors; Drosophila S2 Gal4-RORgamma UAS-luciferase reporter, 20 h; 310,000 compounds, 5.4% hits; also: potency is read from the fitted curve at half-maximal effect; nearly all actives have a fitted effect of over 60% in size
Target sequence (P51450 whole entry, looked up, the tested form may be a part): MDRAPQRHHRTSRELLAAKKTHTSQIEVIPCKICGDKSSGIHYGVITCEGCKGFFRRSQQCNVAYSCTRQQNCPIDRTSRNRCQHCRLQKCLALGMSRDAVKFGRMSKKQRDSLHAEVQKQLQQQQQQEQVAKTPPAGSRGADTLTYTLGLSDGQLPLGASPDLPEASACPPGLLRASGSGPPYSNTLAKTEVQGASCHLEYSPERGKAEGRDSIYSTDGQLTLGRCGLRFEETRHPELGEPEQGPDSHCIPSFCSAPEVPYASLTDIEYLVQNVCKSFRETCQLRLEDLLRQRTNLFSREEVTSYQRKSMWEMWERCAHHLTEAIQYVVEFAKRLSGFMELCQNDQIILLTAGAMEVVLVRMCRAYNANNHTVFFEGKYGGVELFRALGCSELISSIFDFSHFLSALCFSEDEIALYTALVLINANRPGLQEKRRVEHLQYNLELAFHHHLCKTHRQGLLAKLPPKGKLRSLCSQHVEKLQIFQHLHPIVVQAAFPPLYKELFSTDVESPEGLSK
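Read-out: Photinus luciferase luminescence; inhibitors lower reporter signal. Insect Schneider cells with Gal4-ROR gamma fusion under metallothionein promoter, UAS reporter; 700 uM final copper sulfate induction, 20 hr, ambient temperature.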
ELG1 DNA repair – ELG1-dependent DNA repair inhibition; HEK293T ELG1-luciferase reporter, luminescence, 16 h; DNA damage induced by 5-fluorouridine; Potency, µM (doses to about 46.1 µM), without a hit: at the top dose activity change, negative = inhibition, most hits filed as inhibitors; 330,000 compounds, 2.3% hits; AID 504467; also: potency is read from the fitted curve at half-maximal effect; nearly all actives have a fitted effect of over 55% in size
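Overnight (16 hr) co-exposure of 2,000 cells/well to 5-fluorouridine and compound at 37 °C preceded detection. Luciferase was quantified via ONE-Glo luminescence; loss of signal denotes inhibition.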
Numbers without * were called inactive; ? = inconclusive; · = not tested or not shown; [ ] = dose if it differs, or a comment. Most compounds without a hit are left out; they make up all but 7.5% or so of the library. Unless noted, calls follow the shape of the dose curve; as a rule, active = well fitted curve in the direction sought with a large enough effect; inconclusive = small, poorly fitted or top-dose-only effect, or another doubt; inactive = no such curve, though single readings can be large; an effect the other way counts as inactive or inconclusive. Unless noted, % is scaled to controls: 0 for no effect and ±100 for the full control effect.

SMILES	TSHR antagonist	Gal4-VP16 FLuc	B2AR arrestin	RORgamma inh	ELG1 DNA repair
Cc1nc(NC2CCCCC2)c2nc(-c3ccccc3)n(C(C)CN(C)C)c2n1 (stereo not given)	·	-1%	·	10µM*	·
O=C1OC(O)C(C(Cl)Cl)=C1Cl (stereo not given)	·	2.8µM*	·	2.2µM*	·
Clc1ccc(-c2cn3cc(Cl)ccc3n2)cc1	3	13µM*	0%	10µM*	?
COc1cc(SSc2cc(OC)cc([N+](=O)[O-])c2N)c(N)c([N+](=O)[O-])c1	-14	-8%	14µM*	?	7%
COc1ccc(C(=O)COC(=O)c2ccccc2O)c(OC)c1	-31	·	3%	·	?
Cc1ccc(-c2csc(NC(=O)N3CCOCC3)n2)cc1	-8	1%	0%	?	4%
CCOCCn1c(=O)c2c(nc3n2CCN3c2ccc(C)c(C)c2)n(C)c1=O	-2	·	0%	·	·
COc1cccc(/C=C2\SC(=S)N(CCC(=O)NC3C=CS(=O)(=O)C3)C2=O)c1 (stereo not given)	-7	0%	1%	-23%	4.6µM*
CC12CCC(C(=O)N/N=C/c3ccc(O)cc3O)(OC1=O)C2(C)C (stereo not given)	9	-5%	-1%	?	13µM*
Cn1/c(=N/NC(=O)c2cccc(OC(F)F)c2)sc2ccccc21	0	14µM*	3%	10µM*	2%
C(=N\Nc1nc(N2CCOCC2)nc(N2CCOCC2)n1)/c1ccco1	-10	-10%	0%	-9%	-28%
O=C(CCCn1c(=S)[nH]c2ccsc2c1=O)NC1CCCCC1	4	?	0%	20µM*	?
COc1ccc(-c2cc(-c3cc(OC)ccc3O)[nH]n2)cc1	-13	?	-1%	?	?
CC[C@H](C)[C@H](NC(=O)[C@H](Cc1ccc(O)cc1)NC(=O)[C@@H](NC(=O)[C@H](CCCNC(=N)N)NC(=O)[C@@H](N)CC(=O)O)C(C)C)C(=O)N[C@@H](Cc1cnc[nH]1)C(=O)N1CCC[C@H]1C(=O)N[C@@H](Cc1ccccc1)C(=O)N[C@@H](Cc1cnc[nH]1)C(=O)N[C@@H](CC(C)C)C(=O)N[C@@H](CC(C)C)C(=O)N[C@H](C(=O)N[C@@H](Cc1ccc(O)cc1)C(=O)N[C@@H](CO)C(=O)O)C(C)C	·	-11%	·	13%	·
COc1cc(-c2nc3ccccc3c(=O)n2N)cc(OC)c1OC	41	-15%	0%	29%	2%
Clc1ccccc1-c1nc2ccccc2c2nc3ccccc3n12	13	20µM*	0%	-41%	?
C/C(=N\NC(=O)c1cccs1)c1ccc2c(c1)OCO2	-4	-6%	-1%	19%	?
Cc1ccc(S(=O)(=O)N[C@H]2COC(=O)[C@@H](C)COC(=O)[C@H](C)NC(=O)C/C=C\[C@H]2C)cc1	·	6%[10 µM]	·	0%[10 µM]	·
CCCc1[nH][nH]c(=O)c1C(c1ccccc1)C(C#N)C#N (stereo not given)	1	9%	0%	-22%	17%
COc1ccc(NC(=O)c2nc[nH]c2C(=O)Nc2ccccc2C)cc1	-6	8.9µM*	0%	3.2µM*	-8%
N#CCCn1c(=O)c(-c2cccs2)nc2cnc(Oc3ccccc3)nc21	·	9%	·	-1%	·
COc1ccc(-c2csc(N3C(=N)SCC3=O)n2)cc1	14	?	-1%	4µM*	?
Cc1cc(N2CCN(c3nc(-c4ccc([N+](=O)[O-])cc4)cs3)CC2)c2ccccc2n1	-26	13µM*	0%	10µM*	-3%
O=C(NC1CC1)c1sc2cc([N+](=O)[O-])ccc2c1Cl	0	23%	-1%	?	?
COc1ccc(N(CC(=O)Nc2cccc(N(C)S(C)(=O)=O)c2)S(=O)(=O)c2ccc(C)cc2)cc1	-4	-2%	0%	27%	?
CCc1nc2nc(C)c(NS(=O)(=O)c3ccc(C4CCCCC4)cc3)c(=O)n2[nH]1	42	1%	-1%	4%	0%
COc1ccc(Oc2ncc3nc(-c4ccccc4)c(=O)n(C4CC4)c3n2)cc1	·	5%	·	-8%	·
COc1cccc(-c2nnc(NC(=O)c3cccs3)s2)c1	-1	4%	0%	-32%	?
S=C(NCCc1ccccc1)NCc1cccc(Cl)c1	-39	-6%	-1%	18%	12%
CCNC(=S)Nc1ccc(OCC)cc1	27	?	-2%	13µM*	10%
